Source: PubChem (National Center for Advancing Translational Sciences (NCATS))
RGS4 inh: human RGS4 inhibition; hit rate 0.039% among 390,000; Transcreener GDP fluorescence polarization, RGS4-accelerated GTP hydrolysis; Potency, µM (doses to about 114 µM), for the others: at the top dose activity change, negative = inhibition, hits mostly inhibitors; further: potency means the concentration at half of the fitted maximal effect; on the % scale 0 is the no-effect control and ±100 the full control effect; nearly all actives have a fitted effect of over 75% in size
Target sequence (P49798 whole entry, looked up): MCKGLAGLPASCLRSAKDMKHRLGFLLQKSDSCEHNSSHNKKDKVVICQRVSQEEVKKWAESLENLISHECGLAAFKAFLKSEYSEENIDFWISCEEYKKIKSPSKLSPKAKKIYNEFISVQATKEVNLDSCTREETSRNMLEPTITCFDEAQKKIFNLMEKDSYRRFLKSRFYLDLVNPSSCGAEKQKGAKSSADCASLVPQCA
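MLSMR compounds (23 nl, pin-transferred) preincubated 10 min at room temperature with a 500nM (2x) first reagent, then RGS4 at 900nM (2x) plus Transcreener GDP mix added; fluorescence polarization (620/688 nm) read before and after 90 min at 30 °C.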
B2AR arrestin: beta2AR (human) beta-arrestin recruitment activity. P07550. beta-arrestin recruitment to beta2AR, cell-based reporter. Potency, µM (doses to about 46.1 µM), without a hit: at the highest dose activation, actives largely listed as activators. hit rate 0.02% among 330,000;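 further: potency means the concentration at half of the fitted maximal effect; 0% = DMSO controls and full agonism = EC100 isoproterenol or metaproterenol; nearly all actives have a fitted effect of over 65% in size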
DRD3 antagonist: D3 dopamine receptor (human) antagonism. hit rate 2.5% among 360,000. D3R cells, DiscoveRx beta-arrestin luminescence, antagonist mode; hits give low values. P35462. max response, negative = inhibition, %; in the data active means max response below about -50%; further: on the % scale 0 is the no-effect control and ±100 the full control effect
Target sequence (P35462 whole entry, looked up): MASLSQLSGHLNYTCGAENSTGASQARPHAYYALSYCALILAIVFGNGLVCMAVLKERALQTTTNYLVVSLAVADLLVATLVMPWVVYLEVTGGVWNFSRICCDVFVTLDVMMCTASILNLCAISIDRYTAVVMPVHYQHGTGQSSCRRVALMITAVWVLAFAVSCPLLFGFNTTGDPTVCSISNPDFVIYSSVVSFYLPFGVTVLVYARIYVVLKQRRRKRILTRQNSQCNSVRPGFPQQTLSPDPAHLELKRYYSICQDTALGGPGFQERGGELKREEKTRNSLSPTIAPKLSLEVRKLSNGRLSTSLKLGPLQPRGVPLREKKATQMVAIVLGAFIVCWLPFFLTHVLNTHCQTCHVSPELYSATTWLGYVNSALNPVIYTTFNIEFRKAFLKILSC
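Cells plated overnight at 1500 cells/well, then exposed to library compounds with dopamine controls for 90 minutes at 37 degrees C. DiscoveRx reagent added for 30–60 minutes at room temperature; luminescence read, quantitative HTS format.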
PTHR1 ag: PTHR1 (human) receptor agonism; Q03431; HEK293 GP2 PTHR1 cells, GloSensor cAMP luminescence, 1 h; Potency, µM (top dose mostly 115 µM), inactives show at the highest dose activation, hits mostly activators; hit rate 0.075% among 410,000; further: potency means the concentration at half of the fitted maximal effect; nearly all actives have a fitted effect of over 55% in size
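HEK-293-derived GP2 cells expressing PTHR1 and a GloSensor cAMP reporter, 3,000/well, plated overnight, given luciferin plus IBMX (each 0.5 mM as added) for 1 h at 37 °C, then compound for 1 h at 37 °C. Luminescence was read after 15 min at room temperature.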
D3 ag: agonists of human D3 dopamine receptor; max activation, %; P35462; hit rate 0.58% among 410,000; D3R DiscoveRx beta-arrestin cells, luminescence, 90 min; AID 652048; in the data active means max activation above about 30%; further: 0% is about no effect
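Agonist-mode cell screen: cells plated at 1500/well and incubated overnight at 37 °C, then exposed to library compounds for 90 min at 37 °C. Detection reagent was added for 30–60 min at room temperature, and luminescence was read.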
BRCA1 expr act: activators of BRCA1 expression; MCF7-BRCA1-FFLuc reporter, luminescence, 48 h; response scale: scaled: vehicle 0%, 10 µM genistein 100%; Potency, µM (series often up to 46.1 µM), for inactives: at the top dose activation, actives largely listed as activators; hit rate 1.1% among 380,000; further: potency means the concentration at half of the fitted maximal effect; nearly all actives have a fitted effect of over 80% in size
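Quantitative HTS in MCF7 cells stably reporting BRCA1 expression via firefly luciferase. Compound treatment lasts 48 h at 37 °C in phenol-red free MEM. Activation is expressed relative to genistein at 10 microM and DMSO.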
Starred values were filed as active, the others as inactive; i = inactive; ? = inconclusive; . = no result given; [ ] = dose if it differs, or a comment. In the library only some 3.7% were active in any assay of this set; here they are far more common. Unless noted, the call rests on the fitted dose curve; in most records, active means well fitted curve in the direction sought with a large enough effect; inconclusive means small, poorly fitted or top-dose-only effect, or another doubt; inactive means no such curve, though single readings can be large; an effect the other way counts as inactive or inconclusive.

SMILES	RGS4 inh	B2AR arrestin	DRD3 antagonist	PTHR1 ag	D3 ag	BRCA1 expr act
CC(C)[C@@H]1CC[C@@H](C)C[C@H]1OC(=O)c1ccccc1O	.	.	.	.	10	.
COc1cc([N+](=O)[O-])cc(/C=N/NC(=O)C(O)(c2ccccc2)c2ccccc2)c1O	18%	0%	-55*	-9%	-29	-47%
COc1ccc(OC)c(C(=O)N2CCC(CCC(=O)NC3CC3)CC2)c1	5%[11.4 µM]	0%	3	i	5	-2%
CCCC(=O)N/C(N)=N/c1nc2ccccc2o1	2%	0%	13	-34%	2	?
CCCCC(=O)OCC(=O)[C@]1(O)Cc2c(O)c3c(c(O)c2[C@@H](O[C@H]2C[C@H](NC(=O)C(F)(F)F)[C@H](O)[C@H](C)O2)C1)C(=O)c1c(OC)cccc1C3=O	.	.	.	.	-7	.
CCOC(=O)C1(C)CCCN1C(=O)c1cccc(F)c1 (stereo not given)	.	.	-24	0%	-7	-6%
CSc1ccc(CNc2ccccn2)cc1	-22%	0%	-21	-5%	-7	10µM*
Clc1ccc(C(c2ccccc2Cl)C(Cl)Cl)cc1 (stereo not given)	20%[56.9 µM]	0%	-14	-62%	7	15%
Cc1ccnc2c1ccc1cccnc12	-13%	0%	-95*	-24%	-29	-47%
C[C@@H]1[C@@H](Sc2ccccc2)CC(=O)O[C@@H]1c1ccc(-c2ccccc2)cc1	-12%	.	4	-42%	12	-39%
O=C(Nc1ccccc1)c1ccc(S(=O)(=O)NCc2cccnc2)cc1	-11%	-1%	-12	-67%	-6	-30%
O=C(C[n+]1ccccc1)N/N=C/c1cc(Br)cc(Br)c1O	-6%	0%	-165*	-10%	-45	-90%
CC1CCCCN1Cc1c(C#N)c2ccccc2n1C (stereo not given)	-27%	.	-66*	-12%[57.5 µM]	-11	-11%
CN(Cc1ccccc1)C(=O)[C@@H]1CCCN1C(=O)[C@@H]1CCCN1C(=O)c1cccc2ccccc12	.	.	-50*	-27%	-5	10%
O=C(Nc1ccccc1N1CCCC1)c1ccc(Br)o1	13%	0%	-4	i	-3	33%
C[C@H]1CN([C@@H](C)CO)C(=O)CCCn2cc(nn2)CO[C@@H]1CN(C)C(=O)c1ccncc1	.	.	18	-8%	8	2%
NNC(=O)c1ccccc1CO	-5%	.	24	-16%	34*	1%
S=C(Nc1ccc(Cl)cc1Cl)NC1CCN(Cc2ccccc2)CC1	4%	-1%	-28	i	-6	-28%
CC1=CN2C(=N)/C(=C/c3ccco3)C(=O)N=C2S1	-10%	3%	-60*	-36%	-7	?
CCN1CCN(C(=O)c2ccccc2N(Cc2ccccc2)S(C)(=O)=O)CC1	-20%	0%	13	i	-14	-7%
COc1ccc2c(c1OC)C(=O)N(c1ccc(OCc3ccccc3)cc1)C2=O	3%	0%	0	i	7	5%
Cc1ccn2c(Nc3ccc4c(c3)OCO4)c(-c3ccccn3)nc2c1	11%	0%	-54*	-8%	-17	-86%
O=C(Nc1cccc(C(F)(F)F)c1)C1Cc2c(-c3ccccc3)ccnc2O1 (stereo not given)	.	.	-20	-52%	-20	-9%
CC1CCCCN1C(=O)Cn1ncc2c3ccccc3n(Cc3ccccc3F)c2c1=O (stereo not given)	-7%	.	.	-4%	-5	.
CC(=O)c1cccc(-c2ccnc3c2CC(C(=O)Nc2ccc(Cl)cc2)O3)c1 (stereo not given)	.	.	-61*	-21%	-15	-25%
SMILES	RGS4 inh	B2AR arrestin	DRD3 antagonist	PTHR1 ag	D3 ag	BRCA1 expr act
O=C(Cn1c(=O)c2cccn2c2cccnc21)NCCCN1CCN(c2ccc(F)cc2)CC1	12%	0%	-118*	i	-25	-6%
O=C(Cn1cnc2c(NCc3ccccc3)ncnc21)NCCCN1CCCC1=O	8%	0%	24	-17%	34*	-5%
COC(=O)c1ccccc1NC(=O)Cn1c(=O)n(CCC(=O)NCc2ccccc2OC)c(=O)c2ccccc21	20%	.	.	-49%	-12	0%
O=C(NCc1ccccc1)C(CCc1ccccc1)n1c(=O)c(-c2cc3ccccc3[nH]2)nc2ccccc21 (stereo not given)	.	.	21	i	8	.
CCCC(CCC)C(=O)NC1CC(=O)N(c2ccc3c(c2)OCCO3)C1 (stereo not given)	-10%	.	.	-20%	-7	-13%
CCN(CCNC(=O)c1ccc(CSc2nc3ccncc3[nH]2)cc1)c1ccccc1	11%	1%	6	-3%	0	-2%
COc1cccc(CNS(=O)(=O)/C=C/c2ccc3c(c2)OCO3)c1	10%	0%	-21	-9%[57.5 µM]	2	-2%
CC(C)CC(NC(=O)C1CCCN1C(=O)OC(C)(C)C)C(=O)NCC(N)=O (stereo not given)	31%	0%	-58*	-12%	5	2%
COc1ccc(-c2nnc3n2N=C(C)CS3)cc1	-1%	0%	-4	i	1	-1%
